How the values were obtained:
Conditions in all cases: concentration: 1 μM, replicates: in singlicate; n = 1
DCAMKL2 = tested on: T1, DCAMKL2
T1 construct: gene DCLK2

DCAMKL3 = tested on: T2, DCAMKL3
T2 construct: gene DCLK3

DDR1 = tested on: DDR1
DDR2 = tested on: DDR2
DLK = tested on: T3, DLK
T3 construct: gene MAP3K12

DMPK2 = tested on: T4, DMPK2
T4 construct: gene CDC42BPG

DMPK = tested on: DMPK
DRAK1 = tested on: T5, DRAK1
T5 construct: gene STK17A

DRAK2 = tested on: T6, DRAK2
T6 construct: gene STK17B

DYRK1A = tested on: DYRK1A
DYRK1B = tested on: DYRK1B
DYRK2 = tested on: DYRK2
EGFR = tested on: EGFR
EIF2AK1 = tested on: EIF2AK1
EPHA1 = tested on: EPHA1
EPHA2 = tested on: EPHA2
EPHA3 = tested on: EPHA3
EPHA4 = tested on: EPHA4
EPHA5 = tested on: EPHA5
EPHA6 = tested on: EPHA6
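Further: KINOMEscan kinase panel screen.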

Row | Compound | %Inh (DCAMKL2) [%] | %Inh (DCAMKL3) [%] | %Inh (DDR1) [%] | %Inh (DDR2) [%] | %Inh (DLK) [%] | %Inh (DMPK2) [%] | %Inh (DMPK) [%] | %Inh (DRAK1) [%] | %Inh (DRAK2) [%] | %Inh (DYRK1A) [%] | %Inh (DYRK1B) [%] | %Inh (DYRK2) [%] | %Inh (EGFR) [%] | %Inh (EIF2AK1) [%] | %Inh (EPHA1) [%] | %Inh (EPHA2) [%] | %Inh (EPHA3) [%] | %Inh (EPHA4) [%] | %Inh (EPHA5) [%] | %Inh (EPHA6) [%]
1 | c1ccc(Oc2ccc(Nc3ccnc4cc(-c5ccc(CNCCN6CCOCC6)o5)ccc34)cc2)nc1 [GW567145] | 0 | 0 | 0 | 50 | 49 | 0 | 0 | 2 | 54 | 0 | 0 | 15 | 39 | 0 | 72 | 12 | 17 | 0 | 0 | 0
2 | c1ccc(-c2n[nH]cc2Nc2ccnc3ccccc23)nc1 [GW694077] | 0 | 12 | 0 | 10 | 74 | 0 | 0 | 99.4 | 0 | 99.9 | 100 | 90 | 15 | 0 | 0 | 0 | 0 | 4 | 0 | 0
3 | O=C(Nc1n[nH]c2nc(-c3ccc(O)cc3)ccc12)C1CC1 [SB-710363] | 0 | 76 | 0 | 27 | 0 | 0 | 0 | 93.4 | 26 | 62 | 65 | 97.2 | 0 | 0 | 0 | 0 | 16 | 3 | 0 | 17
4 | CCS(=O)(=O)c1ccc(OC)c(Nc2nccc(-c3c(-c4cccc(NC(=O)c5c(F)cccc5F)c4)nn4ncccc34)n2)c1 [GSK326180] | 0 | 1 | 90 | 8 | 0 | 78 | 0 | 0 | 1 | 12 | 0 | 16 | 99.3 | 0 | 23 | 0 | 12 | 100 | 0 | 100
5 | COc1cccc(C2=C(Nc3ccc(Cl)c(C(=O)O)c3)C(=O)NC2=O)c1 [SB-390769] | 20 | 1 | 0 | 36 | 0 | 0 | 0 | 100 | 100 | 18 | 100 | 100 | 24 | 99.6 | 1 | 10 | 0 | 0 | 0 | 2
6 | Cl.Cl.NCC(NCc1ccc(-c2ccnc3[nH]ccc23)s1)c1ccccc1 (centres unmarked) [GSK1321565] | 0 | 0 | 0 | 34 | 0 | 25 | 81 | 75 | 6 | 38 | 25 | 80 | 24 | 0 | 24 | 0 | 0 | 0 | 0 | 0
7 | COc1cccc(NC(=O)NC2CCN(c3ccnc(Nc4cc(OC)c(OC)c(OC)c4)n3)C2)c1 (centres unmarked) [GSK1379763] | 0 | 0 | 22 | 24 | 46 | 27 | 0 | 0 | 0 | 0 | 15 | 4 | 12 | 0 | 6 | 0 | 0 | 0 | 0 | 0
8 | CCCCc1nn2ncccc2c1-c1ccnc(Nc2ccc(N3CCN(C)CC3)cc2)n1 [GW684941] | 25 | 2 | 100 | 96.2 | 47 | 50 | 0 | 5 | 0 | 17 | 20 | 3 | 81 | 0 | 88 | 42 | 9 | 29 | 0 | 40
9 | COc1cc2c(cc1OCCN1CCNCC1)ncc1c3ccc(C#N)cc3[nH]c21 | 3 | 4 | 0 | 1 | 85 | 0 | 5 | 99.5 | 99.6 | 93.1 | 63 | 73 | 26 | 0 | 3 | 3 | 0 | 1 | 2 | 0
10 | Cc1ccc(S(=O)(=O)Nc2ccc(Nc3nccc(Nc4cccc5[nH]ncc45)n3)cc2)cc1 [GSK581271] | 5 | 21 | 82 | 36 | 0 | 0 | 0 | 61 | 7 | 16 | 0 | 12 | 42 | 0 | 66 | 21 | 0 | 13 | 0 | 0
11 | COC(=O)Nc1nc2ccc(Oc3ccc(NC(=O)Nc4cc(C(F)(F)F)ccc4F)cc3)cc2n1C.Cl [GW692089] | 0 | 9 | 100 | 99.9 | 31 | 0 | 0 | 0 | 9 | 2 | 26 | 0 | 0 | 0 | 36 | 75 | 26 | 65 | 0 | 84
12 | COC(=O)Nc1nc2cc(Oc3ccc(NC(=O)Nc4cc(C(F)(F)F)ccc4F)cn3)ccc2[nH]1.Cl.Cl [GW681170] | 15 | 3 | 100 | 97.1 | 35 | 0 | 0 | 16 | 0 | 0 | 12 | 0 | 12 | 5 | 64 | 92.3 | 47 | 81 | 43 | 91
13 | Cc1cccc(Nc2nc(N[C@H]3CCNC3)ncc2C(N)=O)c1.Cl [GSK2197149] | 30 | 0 | 0 | 0 | 35 | 4 | 0 | 53 | 22 | 24 | 12 | 32 | 50 | 22 | 0 | 0 | 45 | 8 | 0 | 7
14 | COCCOCCOc1cc2ncc3c4ccc(C#N)cc4[nH]c3c2cc1OC | 14 | 66 | 0 | 0 | 71 | 0 | 3 | 100 | 100 | 99 | 72 | 70 | 12 | 0 | 15 | 33 | 0 | 23 | 11 | 25
15 | Cl.NC(=O)c1cccc(Nc2nccc(Nc3ccc(Oc4c(Cl)cccc4Cl)c(Cl)c3)n2)c1 [GW659009] | 0 | 0 | 0 | 0 | 0 | 64 | 0 | 0 | 0 | 3 | 0 | 6 | 99.5 | 13 | 0 | 0 | 0 | 0 | 0 | 0
16 | Cc1ccc(C)c(NC(=O)NC2CCN(c3ccnc(Nc4ccc(F)cc4)n3)C2)c1 (centres unmarked) [GSK1379720] | 0 | 3 | 0 | 25 | 0 | 0 | 0 | 10 | 0 | 10 | 0 | 8 | 0 | 0 | 18 | 0 | 0 | 0 | 0 | 0
17 | O=C(Nc1cccc(-c2nn3ccccc3c2-c2ccnc(Nc3cccc(C(F)(F)F)c3)n2)c1)c1c(F)cccc1F [GSK292658] | 0 | 0 | 99.3 | 50 | 2 | 49 | 0 | 0 | 0 | 9 | 1 | 3 | 98.2 | 0 | 5 | 8 | 0 | 5 | 0 | 7
18 | CC(C)(C)c1ccc2nccc(Nc3cccc(O)c3)c2c1 [GW856795] | 0 | 0 | 62 | 47 | 16 | 0 | 3 | 5 | 1 | 0 | 48 | 51 | 63 | 0 | 74 | 18 | 21 | 18 | 37 | 18
19 | COc1cc(Nc2nccc(N3CCC(NC(=O)c4cc5ccccc5s4)C3)n2)cc(OC)c1OC (centres unmarked) [GSK1379760] | 14 | 0 | 0 | 39 | 31 | 5 | 0 | 0 | 0 | 0 | 33 | 19 | 45 | 0 | 3 | 9 | 0 | 7 | 0 | 5

From paper PMC5540273 (PLoS ONE, 2017)
